This passage reports Potency results from PubChem BioAssay AID434936 (National Center for Advancing Translational Sciences (NCATS), 2010).

Records with an inconclusive call do not appear. Activity calls are given as the source filed them. Calls come from the whole dose curve; as a rule, active = well fitted curve in either direction with a large enough effect; inconclusive = small, poorly fitted or top-dose-only effect; inactive = flat fitted curve, though single readings scatter.

Sequence of Neuropeptide S receptor (Homo sapiens) (Q6W5P4 whole entry, looked up): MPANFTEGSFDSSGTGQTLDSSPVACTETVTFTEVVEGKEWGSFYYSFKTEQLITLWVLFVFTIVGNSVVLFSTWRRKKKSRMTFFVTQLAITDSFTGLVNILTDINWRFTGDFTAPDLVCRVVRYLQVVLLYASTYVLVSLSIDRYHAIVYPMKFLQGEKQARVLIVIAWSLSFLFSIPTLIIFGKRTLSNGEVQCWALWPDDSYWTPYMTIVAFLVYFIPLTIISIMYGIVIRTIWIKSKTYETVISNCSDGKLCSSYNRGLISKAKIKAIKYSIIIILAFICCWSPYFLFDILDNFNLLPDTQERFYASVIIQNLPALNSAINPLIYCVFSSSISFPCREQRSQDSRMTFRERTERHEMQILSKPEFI

This assay has as its target Neuropeptide S receptor (Homo sapiens) (UniProt Q6W5P4). Nature of the assay: Confirmation Concentration-Response Assay for Antagonists of the Neuropeptide S Receptor: Robust Characterization of cAMP Signal Transduction. The following applies: CHO-NPSR cells, NPS-stimulated cAMP TR-FRET. The source says:
NIH Chemical Genomics Center [NCGC] NIH Molecular Libraries Probe Production centers Network [MLPCN] MLPCN Grant: X01-DA026210-01 Assay Submitter (PI): Heilig, Markus Alexander NCGC Assay Overview: Neuropeptide S receptor (NPSR), previously known as GPR154, is a recently de-orphanized G protein coupled receptor. Its endogenous ligand is the 20 amino acids peptide Neuropeptide S (NPS). […] NPS and its receptor are found in various tissues. Specifically they are highly expressed in brain areas that have been implicated in modulation of arousal, stress and anxiety. Central administration of NPS in mice produces an unusual profile of activity by inducing wakefulness and arousal, while at the same time suppressing anxiety. Therefore, NPSR may represent a novel drug target for the treatment of sleep and anxiety disorders. To identify NPSR antagonists, we developed a cell-based cAMP assay. NPS can stimulate the production of cAMP in Chinese hamster ovary cells stably expressing NPS receptor. This change in intracellular cAMP level can be detected by a homogeneous LANCE cAMP assay based on the TR-FRET (time resolved fluorescence resonance energy transfer) between a europium-labeled cAMP tracer complex and a cAMP-specific antibody labeled with Alexa Fluor 647. The europium-labeled cAMP tracer complex is formed by the tight interaction between Biotin-cAMP (b-cAMP) and streptavidin labeled with Europium-W8044 chelate (Eu-SA). Light pulse at 320 nm excites the europium of the cAMP tracer and the energy emitted is transferred to the Alexa molecule bound to the cAMP antibody, generating a TR-FRET signal at 665 nm. Residual energy from the europium will produce a light at 620 nm. The native unlabeled cAMP from cell lysates competes with the europium-cAMP tracer for antibody binding and reversely reduces the emission signal of Alexa by interrupting FRET between the two labeled molecules. Both emission signals from the FRET donor (620 nm) and the acceptor (665 nm) can be detected by a plate reader in the TRF mode. Expression of result in fluorescence ratio (665 nm/620 nm) helps to normalize differences due to cell density and reagent dispensing. This assay was successfully optimized to a 1536-well plate format. Select compounds from the primary screen (AID 1461) were chosen for confirmation based on potency, efficacy, SAR, and activity across other assays in PubChem and at NCGC. Other compounds are analogs of active compounds from the primary screen. This particular assay uses a high density of sampling across concentration-response space to establish more confidence estimates of potency.
NCGC Assay Protocol Summary: A Chinese hamster ovary (CHO) cell line stably expressing the NPS receptor (CHO-NPSR) was obtained from Dr. Heilig lab at NIAAA and maintained in F-12 Kaighn's media (Invitrogen, Carlsbad, CA, 21127) supplemented with 10 % FBS, 100 units/ml penicillin, 100 ug/ml streptomycin and 250 ug/ml geneticin at 37C, 5% CO2 in a humidified atmosphere. Before the assay, aliquots of cells were frozen and stored at -135C. The assay was performed in 1536-well format. Data are reported for both the ratio of the two emission wavelengths, and also for the component 'donor' channel, Em2=620. […] IC50 values were determined from concentration-response data modeled with the standard Hill equation. NPS 1536-well assay protocol: (1) Fresh or frozen CHO-NPSR cells were suspended in F-12 Kaighn's media supplemented with 10 % FBS, 100 units/ml penicillin and 100 ug/ml streptomycin. Cells were plated at 4 ul/well (1200 cells) to white, tissue culture treated 1536-well plates, and then cultured at 37C, 5 % CO2 for 16 to 30 hours. (2) Add 23 nl/well of compound in DMSO solution. The final titration for each compound was between 0.6 nM and 46 uM. […]
For orientation: TR-FRET usually uses a lanthanide donor and a delayed reading to cut background.
Consider `Cc1c(P(=S)(c2ccccc2)c2ccccc2)[n+]2ccccc2n1C`, for which the Potency is 1670 nM (active). In the case of `Cc1c(P(=S)(c2ccccc2)c2ccccc2)[n+]2ccccc2n1CCCCCc1ccccc1` it was 705 nM (active); in that of `Cc1c(P(=S)(c2ccccc2)c2ccccc2)[n+]2ccccc2n1CCCc1ccccc1`, 106 nM (active). In the case of `Cc1c(P(=S)(c2ccccc2)c2ccccc2)[n+]2ccccc2n1Cc1ccccc1` it was 1250 nM (active); in that of `Cc1c(P(=S)(c2ccccc2)c2ccccc2)[n+]2ccccc2n1CCCCc1ccccc1`, 1.1 nM (active); in that of `Cc1c(P(=S)(c2ccccc2)c2ccccc2)[n+]2ccccc2n1C/C=C/c1ccccc1`, 44.5 nM (active). In the case of `Cc1nc2ccccn2c1P(=S)(c1ccccc1)c1ccccc1` it was 17700 nM (active).

For `Cc1c(P(=S)(c2ccccc2)c2ccccc2)[n+]2ccccc2n1CCc1ccccc1`, the Potency was 2100 nM (active).
